Several values for one entry are separate records, joined by “and”; a condition that tells them apart may be missing. Equal entries are not always repeated. Results filed as inconclusive are left out. Where a call stands in place of a potency, no number is given. Activity calls are given as the source filed them. Unless noted, the call rests on the fitted dose curve; in most records, active means well fitted curve in the direction sought with a large enough effect in the repeat runs; inconclusive means weak or mixed curves; inactive means no such curve, though single readings can be large; an effect the other way counts as inactive or inconclusive.
Assays:
[1] = qHTS assay to identify small molecule agonists of the androgen receptor (AR) signaling pathway in the presence of an antagonist - cell viability counter screen (AID 1259379); settings: MDA-kb2 viability, CellTiter-Fluor, 16 h; series mostly up to 92.4 µM; further: nearly all actives have a fitted effect of over 25% in size; further: potency means the concentration at half of the fitted maximal effect
Summary of the method: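 MDA-kb2 human breast carcinoma cells (stable MMTV-luciferase, AR/GR responsive) were seeded 3,000 cells/well, pre-incubated 5 hr at 37C without CO2, then given 3.0uM nilutamide and compounds at 15 concentrations for 16 hr. Viability was read by CellTiter-Fluor fluorescence.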

[2] = qHTS assay to identify small molecule agonists of the estrogen receptor beta (ER-beta) signaling pathway - cell viability counter screen (AID 1259380); settings: ER-beta-bla HEK293T viability, CellTiter-Glo luminescence, 16 h; series mostly up to 92.4 µM; further: nearly all actives have a fitted effect of over 30% in size
Summary of the method: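 ER-beta-UAS-bla HEK293T cells in medium with 2% charcoal-stripped FBS were preincubated 6 hr at 37C, dosed with compound in DMSO for 16 hr, then after the bla read, CellTiter-Glo was added for 30 min at room temperature; luminescence recorded.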

[3] = target: Estrogen receptor (Homo sapiens) (UniProt P03372); test: qHTS assay to identify small molecule agonists of the estrogen receptor alpha (ER-alpha) signaling pathway in the presence of an antagonist (AID 1259383; calls by dose curve; further: top concentration of the series differs between compounds; nearly all actives have a fitted effect of over 15% in size); settings: VM7Luc4E2 cells, ERE-luciferase, +ICI-182,780, 22 h; series mostly up to 92.4 µM
Summary of the method: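 VM7Luc4E2 cells (endogenous full-length ER-alpha, 4×ERE-luciferase) were precultured 5 days in phenol red-free medium with 10% charcoal-stripped FBS, given 10.0nM ICI-182,780 (final), then treated with compounds at 15 concentrations for 22hr at 37C; luminescence read with ONE-Glo.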

[4] = qHTS assay to identify small molecule agonists or antagonists of the thyroid stimulating hormone receptor (TSHR) signaling pathway - wild type cell line counter screen (AID 1259384; calls by dose curve); settings: HEK293 wild type, cAMP HTRF counter-screen, hits give high values; series mostly up to 92.4 µM
Summary of the method: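 Counter screen in untransfected Hek293: compounds (15-point titration, triplicate) plus phosphodiesterase inhibitor Ro20-1724 added after 18 h plating; 30 min RT. Intracellular cAMP via competitive d2/cryptate immunoassay, 1 h incubation.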

[5] = target: Thyrotropin receptor (Homo sapiens) (UniProt P16473); test: qHTS assay to identify small molecule antagonists of the thyroid stimulating hormone receptor (TSHR) signaling pathway (AID 1259385; calls by dose curve; further: nearly all actives have a fitted effect of over 20% in size); settings: TSHR-HEK293 cAMP HTRF, TSH-stimulated antagonist mode; series mostly up to 92.4 µM
Summary of the method: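 Antagonist mode: compound-treated TSHR-expressing HEK293 cells were stimulated with 1.5 ng/mL TSH (final) in presence of Ro20-1724 for 30 min at RT. HTRF cAMP detection after 1 h; each compound tested at 15 concentrations, triplicate.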

[6] = qHTS assay to identify small molecule agonists of the estrogen receptor alpha (ER-alpha) signaling pathway in the presence of an antagonist - cell viability counter screen (AID 1259386); settings: VM7Luc4E2 viability, CellTiter-Fluor fluorescence, 22 h; series mostly up to 92.4 µM;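 further: cells exposed to compounds for 22 h at 37 °C before the viability read; nearly all actives have a fitted effect of over 30% in size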; further: potency means the concentration at half of the fitted maximal effect
Summary of the method: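 VM7Luc4E2 cells (endogenous full-length ER-alpha, 4×ERE-luciferase) were held 5 days in phenol red-free medium with 10% charcoal-stripped FBS, plated, then given 10.0nM ICI-182,780 and compounds at 15 concentrations for 22hr at 37C; viability read by CellTiter-Fluor fluorescence.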

[7] = qHTS assay to identify small molecule antagonists of the estrogen receptor beta (ER-beta) signaling pathway - cell viability counter screen (AID 1259382); settings: ER-beta-UAS-bla HEK293T viability, CellTiter-Glo luminescence, 16 h; series mostly up to 92.4 µM;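 further: HEK293T cells carrying ER-beta-UAS-bla reporter stimulated with estradiol; nearly all actives have a fitted effect of over 55% in size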
Summary of the method: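 ER-beta-UAS-bla HEK293T cells (2,000/well, 2% charcoal-stripped FBS) were pre-incubated 6 hr at 37C, then given compound plus 1nM final 17-beta-estradiol for 16 hr. Viability was read in the same wells by CellTiter-Glo luminescence after 30 min at room temperature.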

[8] = target: Androgen receptor (Homo sapiens) (UniProt P10275); test: qHTS assay to identify small molecule agonists of the androgen receptor (AR) signaling pathway in the presence of an antagonist (AID 1259381; calls by dose curve; further: nearly all actives have a fitted effect of over 15% in size); settings: MDA-kb2 MMTV-luciferase, AR agonist + nilutamide, 16 h; series mostly up to 92.4 µM
Summary of the method: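 MDA-kb2 human breast carcinoma cells carrying an MMTV-luciferase reporter (AR- and GR-responsive) were treated with compounds at 15 concentrations plus 3.0uM final nilutamide for 16hr at 37C without CO2; luminescence was read after ONE-Glo addition.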

Chain of Androgen receptor (Homo sapiens) (P10275 whole entry, looked up): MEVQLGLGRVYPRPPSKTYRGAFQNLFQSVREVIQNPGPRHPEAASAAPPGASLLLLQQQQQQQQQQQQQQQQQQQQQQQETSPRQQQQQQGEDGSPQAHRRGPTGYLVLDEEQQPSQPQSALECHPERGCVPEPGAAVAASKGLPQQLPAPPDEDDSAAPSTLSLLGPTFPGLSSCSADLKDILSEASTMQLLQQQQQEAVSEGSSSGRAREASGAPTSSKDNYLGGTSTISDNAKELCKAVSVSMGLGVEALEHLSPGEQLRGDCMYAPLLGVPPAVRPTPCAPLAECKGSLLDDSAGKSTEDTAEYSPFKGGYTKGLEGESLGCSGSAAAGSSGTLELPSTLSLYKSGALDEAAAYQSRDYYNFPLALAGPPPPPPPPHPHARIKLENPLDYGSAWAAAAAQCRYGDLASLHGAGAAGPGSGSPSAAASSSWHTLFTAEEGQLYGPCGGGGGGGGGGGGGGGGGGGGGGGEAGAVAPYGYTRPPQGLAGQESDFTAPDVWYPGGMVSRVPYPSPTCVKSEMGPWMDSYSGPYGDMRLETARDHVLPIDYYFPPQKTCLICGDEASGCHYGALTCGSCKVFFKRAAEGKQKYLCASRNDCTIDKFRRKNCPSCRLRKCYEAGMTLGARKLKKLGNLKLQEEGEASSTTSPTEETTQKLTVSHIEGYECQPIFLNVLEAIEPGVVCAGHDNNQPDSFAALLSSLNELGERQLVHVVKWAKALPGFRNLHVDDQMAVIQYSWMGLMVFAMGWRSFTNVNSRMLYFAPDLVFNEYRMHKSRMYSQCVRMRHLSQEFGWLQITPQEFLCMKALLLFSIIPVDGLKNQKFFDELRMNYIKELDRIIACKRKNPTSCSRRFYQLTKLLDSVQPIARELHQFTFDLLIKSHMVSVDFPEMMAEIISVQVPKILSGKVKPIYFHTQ
Chain of Estrogen receptor (Homo sapiens) (P03372 whole entry, looked up): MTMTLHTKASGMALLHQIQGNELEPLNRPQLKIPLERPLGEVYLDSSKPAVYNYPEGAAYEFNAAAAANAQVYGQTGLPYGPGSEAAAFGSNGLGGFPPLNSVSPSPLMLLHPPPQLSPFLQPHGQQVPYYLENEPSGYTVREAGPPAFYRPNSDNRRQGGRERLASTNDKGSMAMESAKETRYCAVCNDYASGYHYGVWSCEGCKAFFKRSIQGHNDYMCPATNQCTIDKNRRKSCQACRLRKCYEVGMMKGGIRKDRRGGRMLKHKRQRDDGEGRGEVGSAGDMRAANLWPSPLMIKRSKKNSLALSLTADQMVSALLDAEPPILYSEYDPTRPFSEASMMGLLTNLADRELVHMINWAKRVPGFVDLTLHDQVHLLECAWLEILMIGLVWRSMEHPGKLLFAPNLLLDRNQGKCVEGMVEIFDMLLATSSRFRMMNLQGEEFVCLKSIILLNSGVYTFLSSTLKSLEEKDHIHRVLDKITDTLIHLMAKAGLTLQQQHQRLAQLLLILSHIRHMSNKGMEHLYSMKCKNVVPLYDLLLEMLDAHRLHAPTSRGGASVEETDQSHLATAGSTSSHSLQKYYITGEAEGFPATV
Chain of Thyrotropin receptor (Homo sapiens) (P16473 whole entry, looked up): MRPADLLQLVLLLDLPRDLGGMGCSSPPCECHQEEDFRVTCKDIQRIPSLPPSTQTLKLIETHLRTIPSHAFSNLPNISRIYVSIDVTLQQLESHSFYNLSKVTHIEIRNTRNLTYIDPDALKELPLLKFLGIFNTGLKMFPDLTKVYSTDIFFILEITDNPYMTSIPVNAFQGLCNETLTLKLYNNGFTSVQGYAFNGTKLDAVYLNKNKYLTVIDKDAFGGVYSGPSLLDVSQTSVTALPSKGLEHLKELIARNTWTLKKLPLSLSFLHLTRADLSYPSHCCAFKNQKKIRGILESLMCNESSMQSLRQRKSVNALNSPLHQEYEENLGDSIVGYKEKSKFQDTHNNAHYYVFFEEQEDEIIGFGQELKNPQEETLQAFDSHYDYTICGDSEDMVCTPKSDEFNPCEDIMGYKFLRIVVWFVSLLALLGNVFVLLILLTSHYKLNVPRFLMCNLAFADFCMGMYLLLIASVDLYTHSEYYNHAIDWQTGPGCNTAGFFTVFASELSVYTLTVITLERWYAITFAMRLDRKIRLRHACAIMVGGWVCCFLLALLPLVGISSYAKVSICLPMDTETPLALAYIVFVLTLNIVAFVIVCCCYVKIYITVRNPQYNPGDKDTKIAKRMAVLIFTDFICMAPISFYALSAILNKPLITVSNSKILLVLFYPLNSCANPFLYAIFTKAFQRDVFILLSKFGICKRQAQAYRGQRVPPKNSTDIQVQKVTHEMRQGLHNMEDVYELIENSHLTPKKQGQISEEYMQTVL

Compound	Potency [1]	Potency [2]	Potency [3]	outcome [4]	outcome [5]	Potency [6]	outcome [7]	Potency [8]
CNC(=O)Oc1ccc2c(c1)[C@]1(C)CCN(C)[C@@H]1N2C	inactive	inactive	inactive	inactive	inactive	inactive	–	–
CC1(C)S[C@@H]2[C@H](NC(=O)COc3ccccc3)C(=O)N2[C@H]1C(=O)O	inactive	inactive	inactive	inactive	inactive	inactive	–	–
OC1C(O)C(O)C(O)C(O)C1O (stereo not drawn)	inactive	inactive	inactive	inactive	inactive	inactive	–	–
CCO[Si](CCCN)(OCC)OCC	inactive	inactive	inactive	inactive	inactive	inactive	–	–
CC(C)(Oc1ccc(CCNC(=O)c2ccc(Cl)cc2)cc1)C(=O)O	inactive	inactive	inactive	inactive	–	inactive	inactive	–
COc1ccc(OC)cc1	inactive	inactive	inactive	inactive	inactive	inactive	inactive	–
O=C(O)c1ccccc1C(=O)O	inactive	inactive	inactive	inactive	inactive	inactive	inactive	–
CC(=O)CCC=C(C)C	inactive	inactive	inactive	inactive	inactive	inactive	inactive	–
COc1ccc(C)cc1N	inactive	inactive	inactive	inactive	inactive	inactive	inactive	inactive
NCCCCCCN	inactive	inactive	–	inactive	inactive	inactive	inactive	–
COC(=O)c1cccnc1	inactive	inactive	–	inactive	–	inactive	inactive	inactive
O=S(=O)(O)c1ccc(N=Nc2c(O)ccc3cc(S(=O)(=O)O)ccc23)cc1	54.7 µM (active) and 30.6 µM (active)	inactive	inactive	–	–	48.8 µM (active) and 27.3 µM (active)	–	–
COc1cc(OC)c(C(=O)CCCN2CCCC2)c(OC)c1	inactive	inactive	–	inactive	–	inactive	–	inactive
COC(=O)CCCC(=O)OC	inactive	inactive	–	inactive	inactive	inactive	inactive	–
CCCCCCO	inactive	inactive	inactive	inactive	inactive	inactive	inactive	–

Reference: PubChem BioAssay (Tox21)
